High-throughput results deposited in PubChem by The Scripps Research Institute Molecular Screening Center.
Sampled rows, rich in hits. Any-hit rate of the full collection: about 4.1%.
DAX1 inh-1: DAX1 (NR0B1) inhibitors on StAR promoter, primary screen, cell-based, luminescence, SF-1 (NR5A1), full-length DAX-1; HEK293T StAR-luciferase reporter, SF-1/DAX-1 repression relief; 1.1% of 370,000 active; inhibition, % at 6.8 µM;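 active = inhibition above the mean over all tested compounds plus 3 SD, cut at about 3.6% in these data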;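 note: higher inhibition means more luminescence from relief of DAX-1 repression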
hcDAF12 agonist: H. contortus DAF-12 nuclear receptor activators, primary screen, cell-based, luminescence, HEK293, lit1-tk-luc reporter. activation, % at 6.8 µM. 1.4% of 370,000 active. AID 652067, 2013. HEK293 hcDAF-12 lit1-tk-luc reporter; 0% DMSO, 100% Δ7-dafachronic acid;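 active = activation above the mean of all tested compounds plus 3 SD, cut at about 5.5% in these data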
ssDAF-12 act: S. stercoralis DAF-12 nuclear receptor activators, primary screen, cell-based, luminescence, HEK293, GRIP1 co-expression, lit1-tk-luc; Nuclear hormone receptor DAF-12 (Strongyloides stercoralis); HEK293 ssDAF-12/GRIP1 lit1-tk-luc reporter; % of 3 µM dafachronic acid response; activation, % at 6.8 µM; 1% of 370,000 active; AID 652126, 2013;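 active = activation above the mean over all tested compounds plus 3 SD, cut at about 0.9% in these data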
hgDAF-12 ag: H. glycines DAF-12 receptor agonists, primary screen, cell-based, luminescence, HEK293, GAL4 fusion, UAS-luciferase; Nuclear hormone receptor DAF-12 (Heterodera glycines), GAL4 fusion; HEK293 GAL4-hgDAF12 UAS-luciferase reporter, agonist luminescence; normalized to butyrate control; activation, % at 6.8 µM; 1.8% of 370,000 active;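 active = activation above a cutoff set at the mean of all screened compounds plus 3 SD, cut at about 10% in these data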
DAX1 inh-2: DAX1 (NR0B1) inhibitors, primary screen, cell-based, HEK293, Gal4-DAX1, luciferase luminescence | Nuclear receptor subfamily 0 group B member 1 (Homo sapiens), P51843 | HEK293 Gal4-DAX1 luciferase reporter | inhibition, % at 6.75 µM | 0.99% of 340,000 active;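 active = inhibition above the mean over all tested compounds plus 3 SD, cut at about 4.2% in these data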;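 note: inhibition shows as a rise in luminescence from relieved DAX1 repression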
Target sequence (P51843 207-470 limits assumed): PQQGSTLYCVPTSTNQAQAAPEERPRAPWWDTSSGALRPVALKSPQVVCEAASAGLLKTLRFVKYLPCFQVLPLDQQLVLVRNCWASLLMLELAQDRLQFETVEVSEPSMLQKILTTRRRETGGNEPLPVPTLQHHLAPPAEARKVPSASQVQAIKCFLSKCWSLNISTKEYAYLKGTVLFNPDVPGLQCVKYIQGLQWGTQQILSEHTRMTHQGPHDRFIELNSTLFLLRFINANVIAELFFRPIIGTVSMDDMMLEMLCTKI
Hits are given with their value; . = inactive; / = not tested or not shown.

SMILES	DAX1 inh-1	hcDAF12 agonist	ssDAF-12 act	hgDAF-12 ag	DAX1 inh-2
CC(/C=C/C=C/c1ccccc1)=N\NC(=O)c1cccnc1	.	.	.	.	4.5
COc1ccc(-c2cc(C(=O)NC3CCCC3)no2)cc1	.	6.5	.	12	.
O=C(C(=O)N1CCC(CNC(=O)c2cccs2)CC1)c1cc2ccccc2o1	.	.	.	.	/
CCOc1ccc(CCNC(=O)COC(=O)Cc2c[nH]c3ccccc23)cc1OCC	.	.	1.3	.	.
O=C(COC(=O)CN1C(=O)C2CCCCC2C1=O)Nc1cc(S(=O)(=O)N2CCOCC2)ccc1Cl (configuration not stated)	.	.	.	.	.
Cc1ccc2nc(NCc3ccccc3)[nH]c2c1	.	.	.	10.6	.
O=C(CN1C(=O)NC(Cc2ccccc2)C1=O)Nc1ccc(F)cc1 (configuration not stated)	.	.	.	.	4.5
COc1ccc([C@H]2C=C3CN(C(=O)OC(C)(C)C)S(=O)(=O)[C@H]3C[C@H]2OC(=O)c2ccc(C(F)(F)F)cc2)cc1	.	5.7	.	.	.
O=C(NC1CC1)c1sc2ccccc2c1Cl	.	.	.	.	.
COc1ccc2cc3c(N)nn(C(=O)c4ccc(F)cc4)c3nc2c1	.	.	.	11.9	.
CC(=O)Nc1nc2c(F)cccc2s1	.	.	.	.	.
C#CCN1CC(N(C)CCO)CS1(=O)=O (configuration not stated)	.	.	.	.	/
Cc1ccc(C(=O)c2cncc(Br)c2)cc1	.	.	.	.	.
O=C(CSc1ccccn1)Nc1ccc2c(c1)OCCO2	.	.	.	.	.
CC(=O)c1c(C)nc(Nc2nc(C)c3cc(C)ccc3n2)nc1C	.	.	.	.	.
CCC(C(=O)Nc1ccccc1N1CCCC1)c1ccccc1Cl (configuration not stated)	.	.	.	.	/
Cc1cccc(S(=O)(=O)N(C)C[C@@H]2OCc3cnnn3CCCC(=O)N([C@H](C)CO)C[C@H]2C)c1	.	.	.	.	.
CC(C)c1ccc(C2c3[nH]c4ccccc4c3C[C@H]3C(=O)N(c4ccccc4C(=O)N4CCC(C(=O)O)CC4)C(=O)N23)cc1 (some centres not stated)	.	5.8	.	.	.
COC(=O)c1ccc(N2CCN(CC(=O)c3ccc(C)cc3)CC2)c([N+](=O)[O-])c1	.	6.0	.	.	.
COc1cc(OC)c(NC(=O)NNC(=O)C(=O)NC2CC2)cc1Cl	.	.	.	.	/
O=C1c2ccccc2C(c2nnnn2-c2ccc3c(c2)OCCO3)N1CCc1ccc(O)cc1 (configuration not stated)	.	.	.	.	/
COC(=O)C(Cc1c[nH]c2ccccc12)NC(=O)c1ccccc1Br (configuration not stated)	.	.	1.1	.	.
CC(NC(=O)C=Cc1ccco1)C(=O)NC(Cc1ccccc1)C(N)=O (configuration not stated)	.	.	.	.	/
Cc1ccc(NC(=O)N2CCC(c3nc4ccc(Cl)cc4[nH]3)CC2)cc1F	.	.	.	.	/
COCCNC(=O)CN(Cc1ccc(OC)cc1)C(=O)CCC(=O)Nc1nccs1	.	.	.	.	.
SMILES	DAX1 inh-1	hcDAF12 agonist	ssDAF-12 act	hgDAF-12 ag	DAX1 inh-2
O=C(Nc1cccnc1)c1cc(-c2ccc(Cl)cc2Cl)on1	.	.	.	.	6.7
COC(=O)c1ccc(Cn2ccc3ccc(-c4ccc5ccn(Cc6ccc(C(=O)OC)cc6)c5c4)cc32)cc1	.	.	.	.	/
CC(C)(C)NCC(O)CON=C1c2ccccc2-c2ccccc21 (configuration not stated)	.	.	.	.	5.4
CCCCNS(=O)(=O)c1ccc(NC(=O)Cc2ccccc2[N+](=O)[O-])cc1	.	.	2.0	.	.
CCc1cccc(NC(=O)CCc2nc(-c3cccs3)no2)c1	.	.	.	.	.
Cc1ccc(Nc2nc(CSc3nnc(-c4cccnc4)n3-c3ccccc3C)cs2)cc1	.	.	.	.	.
C/C(=N\Nc1nccnc1Cl)c1c(F)c(F)c(F)c(F)c1F	.	.	.	.	.
CCCNC(=O)CCn1nc(-c2ccc(Cl)cc2)c2ccccc2c1=O	.	.	.	.	5.4
COc1ccc2c(c1)N=C(c1[nH]c3ccccc3c1CCN1C(=O)c3ccccc3C1=O)[C@]2(O)CCN1C(=O)c2ccccc2C1=O	/	.	.	.	/
COc1ccc(CC(=O)NC2CCSc3ccccc32)c(OC)c1 (configuration not stated)	.	.	.	.	7.7
Cc1ccc2nc(-c3ccccc3)c(CN3CCSCC3)n2c1	.	.	.	.	.
CCOC(=O)C1=C(C(=O)OCC)C2N(Cc3ccc(Br)cc3)c3ccccc3[C@@]23C[C@@H](C(=O)OC)N(S(=O)(=O)c2ccc(Br)cc2)C3=N1 (some centres not stated)	.	.	.	.	/
CCOC(=O)C1=C(C)NC(=O)C(C(N)=O)C12CCCC2 (configuration not stated)	.	.	.	.	5.1
O=C1c2ccccc2C(c2nnnn2-c2ccc3c(c2)OCCO3)N1CCc1ccccc1F (configuration not stated)	4.4	.	.	.	/
CCCCOCCCNC(=O)C[C@@H]1C(=O)N(CCc2ccc(Cl)cc2)C2=CCCCC[C@]21C(=O)OC	.	.	.	.	/
O=C1C2CCCN2C(c2ccc(F)c(F)c2)N1c1cccc(Cl)c1 (configuration not stated)	.	.	.	.	4.4
O=C(Nc1ccc(F)cc1)OCc1cn(Cc2cccc(Cl)c2)nn1	.	.	.	.	/
CN(Cc1cn(Cc2ccccc2)nn1)S(=O)(=O)c1ccc(F)cc1Br	.	.	.	.	/
c1ccc(CSc2ccc(-c3ccccn3)nn2)cc1	.	.	.	12	.
COC(=O)[C@]12C[C@H](CC(=O)NCC3CCCCC3)C(=O)N(Cc3cccc4ccccc34)C1=C[C@H](C1CCCC1)O[C@@H]2C	.	.	.	.	/
CC(C)(C)c1ccc(S(=O)(=O)N2CCC(C(=O)NCC3COCCO3)CC2)cc1 (configuration not stated)	.	.	.	.	/
